Test results taken from PubChem BioAssay AID1851 (National Center for Advancing Translational Sciences (NCATS), 2009).
Among all 16,000 compounds or so, about 2,600 (16%) were called active. Roughly 20% stayed inconclusive and do not appear here. These entries were drawn from the full list. Values without a mark were called inactive. The call rests on the fitted dose curve; in most records, active means well fitted curve in the direction sought with a large enough effect; inconclusive means small, poorly fitted or top-dose-only effect, or effect the other way; inactive means no such curve, though single readings can be large or run the other way.

The molecules below were run against Cytochrome P450 2D6 (Homo sapiens) (UniProt P10635) (assay: Cytochrome panel assay with activity outcomes). Conditions: recombinant CYP, pro-luciferin dealkylation, luminescence, p450-cyp2d6; series mostly up to 57.1 µM; activity, negative = inhibition: at the top concentration.
On the % scale 0 is the no-effect control and ±100 the full control effect.

Chain of Cytochrome P450 2D6 (Homo sapiens) (P10635 whole entry, looked up): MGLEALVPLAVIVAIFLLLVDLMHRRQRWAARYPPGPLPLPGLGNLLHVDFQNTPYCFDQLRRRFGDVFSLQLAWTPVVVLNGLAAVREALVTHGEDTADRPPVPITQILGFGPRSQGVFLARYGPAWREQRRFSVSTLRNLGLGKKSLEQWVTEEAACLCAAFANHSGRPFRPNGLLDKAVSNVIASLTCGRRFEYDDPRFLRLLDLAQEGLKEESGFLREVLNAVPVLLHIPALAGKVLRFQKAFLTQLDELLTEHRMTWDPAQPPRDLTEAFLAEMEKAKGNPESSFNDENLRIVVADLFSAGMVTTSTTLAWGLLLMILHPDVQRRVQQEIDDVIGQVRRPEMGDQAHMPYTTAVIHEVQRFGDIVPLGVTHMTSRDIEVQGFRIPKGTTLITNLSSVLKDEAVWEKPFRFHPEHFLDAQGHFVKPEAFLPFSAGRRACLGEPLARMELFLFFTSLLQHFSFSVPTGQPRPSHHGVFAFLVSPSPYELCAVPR

SMILES | activity, negative = inhibition | AC50
O=S(=O)(O)[C@@H](c1ccccc1)[C@@H](O)c1ccccc1 | 4.68% [at 11.4 µM] | –
CS(=O)(=O)Nc1cccc(-c2ccc3ncnc(NC4CCNCC4)c3c2)c1 | -5.14% | –
COc1ccc(OC)c2c(=S)c3ccccc3[nH]c12 | 7.78% | –
N#CCCn1c(=O)c(-c2cc(F)cc(F)c2)nc2cnc(OCc3ccccc3)nc21 | -6.84% | –
c1ccc(Oc2cc(-c3ccccc3)ncn2)cc1 | 19.9% | –
CCOC(=O)c1c(-c2ccc(C)cc2)csc1NC(=O)C1CC=CCC1C(=O)O (centres undefined) | -18.1% | –
CN(C)C(=O)c1ccc(-c2nc(-n3ccnc3)c3ccccc3n2)cc1 | – | 15.8 µM (active)
COc1ccc(C(=O)/C=C(/C)N(C)C)cc1 | 0.83% | –
C[C@H]1CCCC=CC2C[C@H](OC(=O)CN(C)C)C[C@@H]2[C@@H](O)/C=C\C(=O)O1 (some centres undefined) | 9.34% [at 11.4 µM] | –
CC1(C)CCC(C)(C)c2cc(C(=O)Nc3ccc(C(=O)O)cc3)ccc21 | -18.8% | –
COCC(=O)Oc1c(S(=O)(=O)c2ccc(C)cc2)c(C)nn1-c1ccccc1 | -6.87% | –
CCOc1ccc(-n2cc(C(=O)NCc3ccco3)c3cc(OC)c(OC)cc3c2=O)cc1 | 5.46% | –
CCn1c(CC(=O)Nc2ccc(C)cc2)nnc1SCC(=O)Nc1nc(C)cs1 | -7.36% | –
CN1CCCN([C@@H](c2ccccc2)c2ccc(Cl)cc2)CC1 | – | 0.251 µM (active)
CC(=O)c1ccc(NC(=O)C2CC(c3ccc(F)cc3)=NO2)cc1 (centres undefined) | -28.2% | –
CCOC(=O)c1ccc(NC(=O)C2(c3ccc(OC)cc3)CCOCC2)cc1 | -27.2% | –
O=C(O)[C@@H]1[C@@H](C(=O)Nc2ccccc2)[C@@H]2C=C[C@@H]1O2 | 2.5% [at 11.4 µM] | –
O=C(O)c1ccccc1C1c2ccccc2Oc2ccccc21 | -7.56% [at 11.4 µM] | –
NS(=O)(=O)c1cc(Cl)c(Cl)c(S(N)(=O)=O)c1 | -1.87% [at 25.6 µM] | –
CCn1c(SCC(=O)Nc2ccc3c(c2)OCCO3)nc2c(c1=O)SC(C)C2 (centres undefined) | -11.9% | –
CSc1nc2ccc3nc(NC(=O)c4cccs4)sc3c2s1 | -24.7% | –
CC(=O)NS(=O)(=O)c1ccc(NC(=S)NC(=O)c2ccco2)cc1 | 0.0503% | –
COC(=O)CSc1ccc(C#N)c(SCC(=O)OC)c1 | -2.77% | –
O=C(Nc1cccc(F)c1)N1CCCC2(CCN(C(=O)c3cnccn3)CC2)C1 | 0.953% | –
CC(NC(=O)c1ccc(Cn2cc([N+](=O)[O-])cn2)o1)c1ccccc1 (centres undefined) | -9.64% | –
CN1CCN(c2ncc3nc(-c4cc(F)cc(F)c4)c(=O)n(CCC#N)c3n2)CC1 | 17.6% | –
CCC1C(=O)N=C(SCC(=O)Nc2ccc(C(=O)OC)cc2)NC1=O (centres undefined) | – | inactive

SMILES | activity, negative = inhibition | AC50
CO[C@@H]1COC(=O)C/C=C\[C@@H](C)[C@H](OC)COC(=O)[C@H](COCc2ccccc2)NC(=O)C/C=C\[C@H]1C | -2.59% [at 11.4 µM] | –
O=C(Oc1ccccc1)N1CCC2(CC1)CCN(c1ccccc1)CC2 | -6.87% | –
Cc1ccc([N+](=O)[O-])cc1NC(=S)NC(=O)C(C)(C)C | 13.5% | –
COc1ccc(C(O)c2nccn2Cc2ccccc2)cc1 (centres undefined) | – | 10 µM (active)
Cc1cccc(C(CC(=O)N2CCCC2)c2ccccc2)c1O (centres undefined) | -13.7% | –
O=C(Nc1cccnc1)c1ccc2snnc2c1 | – | 15.8 µM (active)
COc1ccc2cc(CCNC(=O)C3CC3)c(=O)[nH]c2c1 | 5.67% | –
COc1ccc(C(C(=O)NC2CCCC2)N(C(=O)c2snc(-c3ccc(F)cc3)c2N)c2ccc(F)cc2)cc1 (centres undefined) | -4.46% | –
CCC(=O)Nc1c2c(nc3c1CCC3)CCCC2 | -7.06% | –
COc1ccc(S(=O)(=O)N2CC3CCCN3c3ccc(C(F)(F)F)cc32)cc1 (centres undefined) | -19.1% | –
CC(C)(C)c1ccc(-c2nnc(SCc3ccc(Cl)cc3)n2-c2cccc(C(F)(F)F)c2)cc1 | 7.38% [at 11.4 µM] | –
CC(O)(CS(=O)(=O)Cc1ccccc1Cl)C(=O)Nc1cccc(C(F)(F)F)c1 (centres undefined) | -19.7% | –
C#CCCCO/N=C1/C[C@@H](O)[C@@H](O)[C@@H]2[C@@H]3C(=O)N(C[C@@H]4CCCO4)C(=O)[C@H]3CC[C@@H]12 | 9.44% [at 11.4 µM] | –
COc1cc(/C=N/NC(=O)c2cccnc2)ccc1OC(=O)c1ccco1 | -4.37% | –
CC(C)NC(=O)N1CCC2(CC1)CCN(C(=O)c1cccc(F)c1)CC2 | 4.28% | –
O=[N+]([O-])c1ccc2c(c1)S(=O)c1ccccc1-2 (centres undefined) | -5.2% [at 11.4 µM] | –
COc1ccc2c(c1)C(c1ccc([N+](=O)[O-])cc1)=NNC(c1ccco1)=N2 | – | 11.2 µM (active)
CC1CCCCN1c1cc(C#N)c(C#N)cc1[N+](=O)[O-] (centres undefined) | -1.76% | –
C=CCNc1sc(C(=O)c2ccccc2)c(N)c1C#N | -15.1% | –
c1nc(NCCc2cnc[nH]2)c2[nH]cnc2n1 | -17.7% [at 11.4 µM] | –
CC(C)(C)C(=O)[C@H]([C@@H](c1ccccc1)N1CCOCC1)N1CCOCC1 | 6.76% [at 11.4 µM] | –
CCOC(=O)CSc1ncc(OC)c(Sc2ccc(Cl)cc2)n1 | -24.8% | –
CCN(CC(=O)O)CC(=O)O | 9.63% [at 11.4 µM] | –
Nc1nc(N)nc(CC(=O)O)n1 | -1.79% [at 11.4 µM] | –
CC(C)NC(=O)N1CCCC2(CCN(S(=O)(=O)c3ccccc3)CC2)C1 | – | 0.316 µM (active)
CCOC(=O)c1c(NC(=O)c2ccc(S(=O)(=O)N3CCOCC3)cc2)sc2c1CCN(C)C2 | -15.6% | –
NC(=NCc1ccc(Cl)c(Cl)c1)NC(=O)c1nc(Cl)c(N)nc1N | – | 12.6 µM (active)

SMILES | activity, negative = inhibition | AC50
O=C1C(Cc2ccccc2)C(c2ccccc2)N1c1ccccc1 (centres undefined) | -24.3% | –
COc1ccc(-n2c(=O)c(-c3ccc(Cl)cc3)nc3cnc(N4CCOCC4)nc32)cc1 | -14.9% | –
Cc1ccc(Cn2cccc(NC(=O)NCc3ccccc3)c2=O)cc1 | 3.4% | –
COC(=O)N1CCC2(CC1)CCN(c1ccccc1)CC2 | -15.3% | –
CC(C)(C)c1cc(Br)c(O)c(CN(Cc2cc(C(C)(C)C)cc(Br)c2O)C2CCCCC2)c1 | – | 0.2 µM (active)
CCCCc1cc(=O)oc2cc(OCC(=O)N(CC)CC)ccc12 | – | 12.6 µM (active)
CCOc1ccc(-c2nn(-c3ccccc3)cc2/C=C(\C#N)S(=O)(=O)c2ccccc2)cc1C | 6.66% | –
O=C1/C(=C/c2cccnc2)SC(=S)N1Cc1ccco1 | -20.9% [at 11.4 µM] | –
O=c1c2c(-c3ccc(Cl)cc3)csc2nc2n1CCC2 | -19.4% | –
NC(=O)c1ncn([C@@H]2O[C@@H](CO)[C@@H](O)[C@H]2O)c1O | 3.94% | –
Nc1c2c(=O)oc(-c3ccccc3)cc2nn1-c1ccccc1 | – | 5.01 µM (active)
CCc1c(O)nc(SCC(=O)NC(C)(C)C)n(-c2ccccc2)c1=O | -8.15% | –
CCOC(=O)c1cc(CC)sc1NC(=O)c1cc(OCC)c(OCC)c(OCC)c1 | -1.3% | –
Cc1cccc(NC(=O)c2ccc([N+](=O)[O-])o2)n1 | -26.8% | –
Cc1nnc(NC(=O)c2cccc(NC(=O)C(C)C)c2)s1 | -16.4% | –
c1ccc(CN2CCC3(CCCc4ccccc43)CC2)cc1 | – | 0.251 µM (active)
Cc1ccccc1-c1cncnc1NCc1cccnc1 | – | 15.8 µM (active)
Cn1cccc1C(=O)N1CCC2(CCN(Cc3ccncc3)CC2)CC1 | -13.4% | –
Cc1cc(N2CCN(C)CC2)n2nc(-c3ccc(Cl)cc3)nc2n1 | 15% [at 11.4 µM] | –
COc1cccc(Cn2c(=O)c(-c3cn(C)c4ccccc34)nc3cnc(N4CCOCC4)nc32)c1 | -6.4% | –
COc1ccccc1CNc1ncnc2ccc(-c3ccc4c(c3)OCO4)cc12 | – | 0.794 µM (active)
CCOC(=O)N/N=C(/C)c1ccc([N+](=O)[O-])o1 | 8.4% | –
C/C(CCN1CCc2nc(-c3ccccc3)c(-c3ccccc3)cc2C1)=N\OC[C@@H](O)COCc1ccco1 | 7.77% [at 11.4 µM] | –
COC(=O)N1CCC[C@@]2(CCN(c3ncccn3)C2)C1 | 5.06% | –
O=C(CCN1CCN(CC(=O)Nc2ccccc2Cl)CC1)Nc1ccccc1F | – | 1.26 µM (active)
